Measured values published in PubChem BioAssay (EPA / NIEHS).
Calls of active or inactive are those of the source. How the source made its calls: active means hit-call score of the fitted dose curve at least 0.9, where 1 is the maximum; inactive means score below 0.9.

Key:
[1] = ATG_CRE_CIS: Attagene CIS-FACTORIAL HepG2 Assay for human cAMP Responsive Element (CRE) binding protein 3 (AID 2282926); settings: HepG2 CRE cis-reporter, Attagene multiplexed mRNA; actives raise or lower the signal
Method in brief: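 We dosed HepG2 cells bearing multiple cis-promoter reporter units for 24 h and measured reporter mRNA by RT-PCR with capillary electrophoresis detection. Bidirectional concentration-response fitting used DMSO as negative control.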

[2] = biological target: CCAAT/enhancer-binding protein beta (Homo sapiens) (UniProt P17676); assay: ATG_C_EBP_CIS: Attagene CIS-FACTORIAL HepG2 Assay for human CCAAT/Enhancer Binding Protein (C/EBP) beta (AID 2282927); settings: HepG2 Attagene cis-factorial transcription factor reporter; actives raise or lower the signal
Method in brief: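 Chemical-treated HepG2 cells (24 h) bearing cis-regulated reporter constructs were processed for total RNA, then reverse transcription, PCR amplification, fluorescent primer extension and fragment analysis; gain- and loss-of-signal were fitted against DMSO.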

[3] = ATG_CMV_CIS: Attagene CIS-FACTORIAL HepG2 Assay for human CMV (Internal Marker) (AID 2282928); settings: HepG2 CMV promoter reporter, transcription factor profiling; actives raise or lower the signal;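 further: endpoint acts as a background internal control marker rather than a target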
Method in brief: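 HepG2 cells transiently transfected with multiple cis-regulated reporter units; 24 h compound exposure. Reporter mRNA quantified by RT-PCR, 6-FAM primer-extension labeling, HpaI digestion and capillary electrophoresis; bidirectional fitting against DMSO baseline.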

[4] = ATG_DR4_LXR_CIS: Attagene CIS-FACTORIAL HepG2 Assay for human Liver X Receptor (LXR), DR4 submotif (AID 2282929); settings: HepG2 Attagene DR4 cis-reporter, mRNA transcription; actives raise or lower the signal
Method in brief: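 Fluorescence intensity of labelled reporter cDNA fragments, separated by capillary electrophoresis, gives the signal. HepG2 cells bearing cis-regulated reporter constructs were treated 24 h; activity fitted bidirectionally relative to DMSO negative control.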

[5] = biological target: Aryl hydrocarbon receptor (Homo sapiens) (UniProt P35869); assay: ATG_Ahr_CIS: Attagene CIS-FACTORIAL HepG2 Assay for human Aryl Hydrocarbon Receptor (Ahr) (AID 2282930); settings: HepG2 AhR cis-factorial reporter transcription; actives raise or lower the signal
Method in brief: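 Following 24 h of chemical dosing, transfected HepG2 liver cells with cis-driven reporter units were lysed for RNA; reporter mRNA was quantified via RT-PCR and capillary electrophoresis, and responses fitted bidirectionally from DMSO.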

[6] = ATG_AP_1_CIS: Attagene CIS-FACTORIAL HepG2 Assay for human Activator Protein 1 (AP-1) (AID 2282931); settings: HepG2 Attagene cis-factorial AP-1 reporter mRNA; actives raise or lower the signal
Method in brief: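 Multiplexed HepG2 reporter assay, 24 h dosing. mRNA induction detected by RT-PCR plus capillary electrophoresis. Activity fitted in both directions against DMSO.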

[7] = ATG_AP_2_CIS: Attagene CIS-FACTORIAL HepG2 Assay for human Activator Protein 2 (AP-2) (AID 2282932); settings: HepG2 AP-2 cis-reporter, Attagene transcription factor profiling; actives raise or lower the signal
Method in brief: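 Bidirectional curve fitting against DMSO was applied to reporter mRNA signals from HepG2 cells 24 h after dosing. Cis-promoter reporter units, transiently transfected, were read by RT-PCR plus capillary electrophoresis.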

[8] = ATG_BRE_CIS: Attagene CIS-FACTORIAL HepG2 Assay for human Bone Morphogenetic Protein (BMP) Response Element (BRE) (AID 2282933); settings: HepG2 BMP response element reporter, Attagene transcription factor profiling; actives raise or lower the signal
Method in brief: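 Fluorescence-labelled reporter cDNA fragments, separated by capillary electrophoresis, gave the signal for this component of a 52-readout multiplex. HepG2 cells were transfected, exposed to chemicals for 24 h, and compared with DMSO using bidirectional fitting.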

[9] = biological target: Retinoic acid receptor alpha (Homo sapiens) (UniProt P10276); assay: ATG_DR5_RAR_CIS: Attagene CIS-FACTORIAL HepG2 Assay for human Retinoic Acid Receptor Alpha (RARE), DR5 submotif (AID 2282934); settings: HepG2 Attagene cis-factorial RARE DR5 reporter, mRNA; actives raise or lower the signal
Method in brief: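 Transfected HepG2 reporter cells are exposed to chemicals for 24 h. Then RNA is extracted and the DR5 element reporter transcript is measured by RT-PCR and capillary electrophoresis, with bidirectional curve fitting relative to DMSO.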

[10] = biological target: Transcription factor E2F1 (Homo sapiens) (UniProt Q01094); assay: ATG_E2F_CIS: Attagene CIS-FACTORIAL HepG2 Assay for human E2F Transcription Factor 1 (AID 2282935); settings: HepG2 Attagene cis-reporter, E2F reporter RNA transcripts; actives raise or lower the signal
Method in brief: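 Multiplexed cis-reporter assay: HepG2, transient transfection, 24 h dosing, mRNA quantitation by labeled RT-PCR and CE.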

Retinoic acid receptor alpha (Homo sapiens), sequence (P10276 whole entry, looked up): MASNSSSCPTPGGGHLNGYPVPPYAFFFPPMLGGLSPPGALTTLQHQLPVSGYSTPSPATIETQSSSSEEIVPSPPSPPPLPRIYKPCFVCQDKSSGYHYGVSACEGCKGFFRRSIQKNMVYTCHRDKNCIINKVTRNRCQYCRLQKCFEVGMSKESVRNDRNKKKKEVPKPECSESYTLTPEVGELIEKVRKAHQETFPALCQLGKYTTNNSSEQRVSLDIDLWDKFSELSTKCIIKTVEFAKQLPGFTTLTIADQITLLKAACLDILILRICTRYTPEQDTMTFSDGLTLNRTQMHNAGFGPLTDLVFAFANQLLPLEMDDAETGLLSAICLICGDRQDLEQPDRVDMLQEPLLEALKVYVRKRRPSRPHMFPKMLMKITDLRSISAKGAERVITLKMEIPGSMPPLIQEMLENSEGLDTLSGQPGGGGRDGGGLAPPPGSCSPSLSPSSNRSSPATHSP
Aryl hydrocarbon receptor (Homo sapiens), sequence (P35869 whole entry, looked up): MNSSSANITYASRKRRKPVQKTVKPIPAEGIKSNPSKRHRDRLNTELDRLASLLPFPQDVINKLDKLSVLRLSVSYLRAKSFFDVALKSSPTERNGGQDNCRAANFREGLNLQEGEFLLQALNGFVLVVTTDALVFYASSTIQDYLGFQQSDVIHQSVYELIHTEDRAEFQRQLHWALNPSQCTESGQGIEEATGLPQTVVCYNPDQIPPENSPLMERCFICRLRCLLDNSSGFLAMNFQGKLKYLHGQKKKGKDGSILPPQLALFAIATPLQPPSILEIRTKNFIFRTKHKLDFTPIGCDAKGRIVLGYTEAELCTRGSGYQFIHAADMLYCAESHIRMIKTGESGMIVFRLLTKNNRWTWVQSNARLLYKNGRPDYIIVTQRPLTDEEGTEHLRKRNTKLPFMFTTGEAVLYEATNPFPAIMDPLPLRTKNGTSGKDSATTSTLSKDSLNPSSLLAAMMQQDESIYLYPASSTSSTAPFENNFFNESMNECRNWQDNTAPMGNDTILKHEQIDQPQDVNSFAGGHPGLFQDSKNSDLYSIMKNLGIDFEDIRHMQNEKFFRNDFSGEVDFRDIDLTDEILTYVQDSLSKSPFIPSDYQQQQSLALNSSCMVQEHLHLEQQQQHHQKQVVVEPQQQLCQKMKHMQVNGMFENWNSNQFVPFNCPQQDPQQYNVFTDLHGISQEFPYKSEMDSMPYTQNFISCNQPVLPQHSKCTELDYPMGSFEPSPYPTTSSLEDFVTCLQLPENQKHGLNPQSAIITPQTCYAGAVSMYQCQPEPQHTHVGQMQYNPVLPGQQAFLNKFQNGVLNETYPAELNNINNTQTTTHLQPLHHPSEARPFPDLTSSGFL
Transcription factor E2F1 (Homo sapiens), sequence (Q01094 whole entry, looked up): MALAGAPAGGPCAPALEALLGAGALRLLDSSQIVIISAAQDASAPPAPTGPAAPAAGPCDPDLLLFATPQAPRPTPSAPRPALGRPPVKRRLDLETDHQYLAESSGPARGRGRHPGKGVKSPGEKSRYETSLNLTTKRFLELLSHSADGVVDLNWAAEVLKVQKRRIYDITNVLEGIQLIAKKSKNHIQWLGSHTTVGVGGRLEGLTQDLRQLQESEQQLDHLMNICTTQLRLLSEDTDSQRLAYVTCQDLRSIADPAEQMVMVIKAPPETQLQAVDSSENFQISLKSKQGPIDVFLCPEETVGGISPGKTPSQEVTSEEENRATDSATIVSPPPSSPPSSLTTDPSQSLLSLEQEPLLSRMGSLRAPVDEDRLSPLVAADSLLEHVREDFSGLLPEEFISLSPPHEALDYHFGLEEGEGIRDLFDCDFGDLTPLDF
CCAAT/enhancer-binding protein beta (Homo sapiens), sequence (P17676 whole entry, looked up, the tested form may be a part): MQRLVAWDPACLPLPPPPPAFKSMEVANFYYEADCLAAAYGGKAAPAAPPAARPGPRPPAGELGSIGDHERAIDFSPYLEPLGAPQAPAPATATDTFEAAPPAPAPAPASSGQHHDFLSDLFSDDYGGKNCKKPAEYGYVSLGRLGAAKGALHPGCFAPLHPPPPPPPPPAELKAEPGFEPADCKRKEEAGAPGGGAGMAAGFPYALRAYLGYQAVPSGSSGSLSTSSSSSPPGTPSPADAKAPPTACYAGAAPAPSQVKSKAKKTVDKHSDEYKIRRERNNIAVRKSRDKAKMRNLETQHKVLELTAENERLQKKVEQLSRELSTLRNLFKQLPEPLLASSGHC

Structure (SMILES)	outcome [1]	outcome [2]	outcome [3]	outcome [4]	outcome [5]	outcome [6]	outcome [7]	outcome [8]	outcome [9]	outcome [10]	AC50 [1]	AC50 [3]	AC50 [5]
Nc1ccn([C@H]2CS[C@@H](CO)O2)c(=O)n1	inactive	inactive	inactive	inactive	inactive	inactive	inactive	inactive	inactive	inactive	–	–	–
Cc1cc(=O)oc2cc(N(C)C)ccc12	–	inactive	–	inactive	inactive	inactive	inactive	inactive	inactive	inactive	54.1 µM (active)	46.7 µM (active)	–
NCc1ccco1	inactive	inactive	inactive	inactive	inactive	inactive	inactive	inactive	inactive	inactive	–	–	–
C=CCN(CC=C)CC=C	inactive	inactive	inactive	inactive	inactive	inactive	inactive	inactive	inactive	inactive	–	–	–
IC(I)I	inactive	inactive	inactive	inactive	–	inactive	inactive	inactive	inactive	inactive	–	–	12.8 µM (active)
CC(C)NCC(O)COc1ccc(CC(N)=O)cc1 (stereo not given)	inactive	inactive	inactive	inactive	inactive	inactive	inactive	inactive	inactive	inactive	–	–	–
C=C(CC(=O)O)C(=O)O	inactive	inactive	inactive	inactive	inactive	inactive	inactive	inactive	inactive	inactive	–	–	–
CC1=NN(c2ccc(S(=O)(=O)O)cc2)C(=O)C1	inactive	inactive	inactive	inactive	inactive	inactive	inactive	inactive	inactive	inactive	–	–	–
CCCCCCC(C)(C)S	inactive	inactive	inactive	inactive	inactive	inactive	inactive	inactive	inactive	inactive	–	–	–
Brc1ccc(Br)c(Br)c1	inactive	inactive	inactive	inactive	inactive	inactive	inactive	inactive	inactive	inactive	–	–	–
CCOC(=O)CN	inactive	inactive	inactive	inactive	inactive	inactive	inactive	inactive	inactive	inactive	–	–	–
CC(C)C(OC(=O)c1ccccc1)C(C)(C)COC(=O)c1ccccc1 (stereo not given)	inactive	inactive	inactive	inactive	inactive	inactive	inactive	inactive	inactive	inactive	–	–	–
